From PubChem BioAssay AID1963315 (National Center for Advancing Translational Sciences (NCATS), 2024)
Results filed as inconclusive are left out. Where a call stands in place of a potency, no number is given. Calls of active or inactive are those of the source. Calls follow the shape of the full dose curve.

Molecular target: Tyrosine-protein kinase ABL1 (Homo sapiens) (UniProt P00519)
Experiment: ABL1 kinase (ABL1-N-HiBiT) SDR gain of signal screen
Outline: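 Gain-of-signal luminescence after Nano-Glo HiBiT detection (10 min, room temperature) measures compound binding to 10 nM ABL1-N-HiBiT, which had been incubated 30 min with compound at room temperature, light-protected, without ATP.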

Chain of Tyrosine-protein kinase ABL1 (Homo sapiens) (P00519 whole entry, looked up): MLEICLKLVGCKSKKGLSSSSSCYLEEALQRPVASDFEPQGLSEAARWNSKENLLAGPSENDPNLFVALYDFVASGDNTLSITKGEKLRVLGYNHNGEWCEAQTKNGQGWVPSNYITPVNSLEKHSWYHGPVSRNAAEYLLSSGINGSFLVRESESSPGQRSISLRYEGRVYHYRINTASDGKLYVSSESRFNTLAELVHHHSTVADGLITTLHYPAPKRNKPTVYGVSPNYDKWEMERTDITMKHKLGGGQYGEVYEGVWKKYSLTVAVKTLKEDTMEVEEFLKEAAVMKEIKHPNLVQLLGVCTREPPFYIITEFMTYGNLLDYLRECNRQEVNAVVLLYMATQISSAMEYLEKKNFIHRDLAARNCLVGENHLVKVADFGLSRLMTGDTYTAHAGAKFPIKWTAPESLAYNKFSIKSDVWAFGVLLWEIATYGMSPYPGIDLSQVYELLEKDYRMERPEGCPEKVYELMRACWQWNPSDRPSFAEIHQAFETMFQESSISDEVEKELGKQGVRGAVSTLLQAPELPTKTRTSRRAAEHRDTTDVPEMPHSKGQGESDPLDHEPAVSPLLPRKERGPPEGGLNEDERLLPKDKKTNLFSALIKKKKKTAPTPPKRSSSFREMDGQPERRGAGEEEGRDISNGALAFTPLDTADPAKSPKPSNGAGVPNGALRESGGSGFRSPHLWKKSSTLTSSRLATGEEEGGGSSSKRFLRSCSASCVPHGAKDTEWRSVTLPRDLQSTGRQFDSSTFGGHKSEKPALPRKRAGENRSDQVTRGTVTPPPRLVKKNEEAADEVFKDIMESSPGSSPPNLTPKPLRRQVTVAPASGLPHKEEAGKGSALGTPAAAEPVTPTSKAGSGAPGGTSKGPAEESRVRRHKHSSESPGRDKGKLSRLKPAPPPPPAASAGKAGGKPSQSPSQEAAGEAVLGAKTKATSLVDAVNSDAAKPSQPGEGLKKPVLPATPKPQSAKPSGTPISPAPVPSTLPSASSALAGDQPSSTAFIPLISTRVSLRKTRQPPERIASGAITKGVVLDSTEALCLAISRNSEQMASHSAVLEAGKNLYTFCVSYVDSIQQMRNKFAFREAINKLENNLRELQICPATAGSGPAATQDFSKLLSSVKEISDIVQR

| Structure (SMILES) | Potency |
| --- | --- |
| O=C1C(c2c(O)[nH]c3ccccc23)=Nc2ccccc21 | inactive |
| CCN1/C(=C\C(C)=O)Sc2ccc(OC)cc21 | inactive |
| CN1CCN(c2ccc(Nc3ncc4cc(C#N)c(=O)n(C5CCCC5)c4n3)cc2)CC1 | 29.5 nM (active) |
